These results are taken from PubChem BioAssay (EPA / NIEHS).

Several values for one entry are separate records, joined by “and”; a condition that tells them apart may be missing. Identical values can stand only once. Records with an inconclusive call do not appear. Where a structure was tested more than once in an assay, its records may differ in their call. Activity calls are given as the source filed them. How the source made its calls: active means hit-call score of the fitted dose curve at least 0.9, where 1 is the maximum; inconclusive means response in the unintended direction; inactive means score below 0.9.

The assay deals with Sodium/Iodide Symporter (NIS), SLC5A5 (gene 6528). The assay is described as follows: CPHEA_Stoker_NIS_Inhibition_RAIU: CPHEA's Radioactive Iodide Uptake (RAIU) Assay for Sodium/Iodide Symporter (NIS) Inhibition, Stoker and Laws Labs (AID 2283841). Here is the method:
CPHEA_Stoker_NIS is a cell-based, single-readout assay that uses hNIS-HEK293T-EPA, a novel human kidney cell line expressing human NIS, with measurements taken at 2 hours after chemical dosing in a 96-well plate. This radioactive iodide uptake (RAIU) assay is used to identify inhibitors of NIS-mediated iodide uptake. A parallel cytoxicity assay (Cell Titer Glo, Promega) was also run in the same cell line.CPHEA_Stoker_NIS_Inhibition_RAIU is one of 2 assay components measured from the CPHEA_Stoker_NIS assay. It is designed to make measurements of radioactive substrate uptake to understand transporter function, as detected with 125-i signals by MicroBeta radioactivity plate reader technology.Data from the assay component CPHEA_Stoker_NIS_Inhibition_RAIU was analyzed at the endpoint, CPHEA_Stoker_NIS_Inhibition_RAIU, in the positive analysis fitting direction relative to DMSO as the negative control and baseline of activity. Measures of radioactive substrate uptake for loss-of-signal activity can be used to understand the effects on transporter function at the pathway level as they relate to the sodium-iodide symporter, gene SLC5A5. To generalize the intended target to other relatable targets, this assay endpoint is annotated to the transporter intended target family, where the subfamily is sodium-iodide symporter (NIS).
hNIS-HEK293T-EPA cells were seeded with a MultiFlo FX dispenser (BioTek, Winooski, VT) into ScintiPlate-96 microplates (Perkin Elmer, Waltham, MA) at a density of 4.0x10^4 cells per well in 200uL growth media and incubated for 40 hours before experimentation. On day of the assay, carrier-free 125I (Perkin-Elmer, Waltham, MA; specific activity: 17.4Ci/mg) was diluted with Hanks' balanced salt solution (Sigma, St. Louis, MO) supplemented with 10mM HEPES (uptake buffer; pH 7.4) at 5uCi/mL (288pg 125I/mL uptake buffer; 2.30nM). The assay was initiated by washing cells twice with 200uL uptake buffer using a 96-well Tecan HydroSpeed plate washer (Tecan, Mannedorf, Switzerland). Uptake buffer (59.7uL) was then added back to each well. Chemical samples (350nL at 200X) were administered using the HDR tool as previously described to achieve a 1X chemical/0.5% final DMSO concentration with subsequent addition of 10uL of 125I dilution (final [125I]: 329pM; 2.88pg/well) for a final reaction volume of 70uL/well. Cells were incubated at room temperature for 2 hours and then washed twice with 200uL ice cold uptake buffer. All uptake buffer was aspirated from wells, plates were sealed, and read on a MicroBeta2 plate reader (Perkin Elmer, Waltham, MA) using a detection protocol to measure CPM corresponding to intracellular 125I concentration. Each chemical concentration (0.001, 0.01, 0.1, 1.0, 10, and 100uM) was assayed in triplicate with three independent biological replicate plates (3 sequential cell passages). Additionally, a concentration response of NaClO4 (0.001, 0.01, 0.1, 1.0, 10, and 100uM) served as a positive control inhibition curve on each RAIU assay plate. DMSO control wells were assayed on each plate as a measure of maximum iodide uptake for normalization and determination of intra- and inter-assay variation. (Toxicol In Vitro, 2017, 40:66-78).
With `CCc1nn(C)c(C(=O)NCc2ccc(C(C)(C)C)cc2)c1Cl`, the AC50 (usually the midpoint of the concentration-response curve, whichever way the signal moves) is 2.5 µM (active).

As for `CCCCOC(=O)c1ccccc1C(=O)OCCCC`, the result was inactive.

On to `CS/C(C)=N/OC(=O)N(C)SN(C)C(=O)O/N=C(\C)SC`, for which the outcome was inactive.

As to `CCON=C(CC)C1=C(O)CC(c2c(C)cc(C)cc2C)CC1=O` (stereo not given), the outcome was inactive.

With `CCOC(=O)C(Cl)Cc1cc(-n2nc(C)n(C(F)F)c2=O)c(F)cc1Cl` (stereo not given), the result was inactive.

As for `COC(=O)C(C)Oc1ccc(Oc2ccc(Cl)cc2Cl)cc1` (stereo not given), the outcome was inactive.

For the molecule `CCCC1COC(Cn2cncn2)(c2ccc(Cl)cc2Cl)O1` (stereo not given), the result was inactive.

For the molecule `CC1COC(Cn2cncn2)(c2ccc(Oc3ccc(Cl)cc3)cc2Cl)O1` (stereo not given), the AC50 is 11.5 µM (active).

In the case of `CC(C)(C)c1ccc(CSc2cnn(C(C)(C)C)c(=O)c2Cl)cc1`, the result was inactive.

As to `CCOP(=S)(OCC)SCn1c(=O)oc2cc(Cl)ccc21`, the AC50 was 34.5 µM (active).

Consider `Oc1ccccc1-c1ccccc1`, for which the outcome was inactive.

For the molecule `CC(C)Oc1cc(-n2nc(C(C)(C)C)oc2=O)c(Cl)cc1Cl`, the outcome was inactive.

With `COc1nc(NC(C)C)nc(NC(C)C)n1`, the result was inactive.

With `CCCN(CCC)c1c([N+](=O)[O-])cc(S(N)(=O)=O)cc1[N+](=O)[O-]`, the result was inactive.

`COP(=S)(OC)Oc1nc(Cl)c(Cl)cc1Cl`: the result was inactive.

As for `C=CCC1=C(C)C(OC(=O)C2C(C=C(C)C)C2(C)C)CC1=O` (stereo not given), the result was inactive; the AC50 is 34 µM (active) and 50 µM (active).

For the molecule `CON(C)C(=O)Nc1ccc(Cl)c(Cl)c1`, the outcome was inactive.

On to `N#Cc1nn(-c2c(Cl)cc(C(F)(F)F)cc2Cl)c(N)c1S(=O)C(F)(F)F` (stereo not given), for which the AC50 was 26.8 µM (active).

`CO/C=C(/C(=O)OC)c1ccccc1Oc1cc(Oc2ccccc2C#N)ncn1`: the outcome was inactive.

Turning to `C=CCC1=C(C)[C@@H](OC(=O)[C@@H]2[C@@H](C=C(C)C)C2(C)C)CC1=O`, the AC50 was 50 µM (active).

With `Cc1c(F)c(F)c(COC(=O)C2C(/C=C(\Cl)C(F)(F)F)C2(C)C)c(F)c1F` (stereo not given), the outcome was inactive.

Take `N#CC(CCc1ccc(Cl)cc1)(Cn1cncn1)c1ccccc1` (stereo not given): the concentration at half-maximal activity (AC50) is 76 µM (active).

On to `OC(c1ccc(Cl)cc1)(c1cncnc1)c1ccccc1Cl` (stereo not given), for which the outcome was inactive.

Regarding `CCCCNC(=O)OCC#CI`, the AC50 is 9.77 µM (active).

Regarding `Cc1ccc(-c2c(Cl)nc(C#N)n2S(=O)(=O)N(C)C)cc1`, the outcome was inactive.

Take `COc1ccc(C(c2ccc(OC)cc2)C(Cl)(Cl)Cl)cc1`: the result was inactive.

For `C#CCOS(=O)OC1CCCCC1Oc1ccc(C(C)(C)C)cc1` (stereo not given), the outcome was inactive.

`O=C(Nc1ccccc1)Nc1ccnc(Cl)c1`: the AC50 is 50 µM (active).

Regarding `Fc1ccc(Oc2ccnc3cc(Cl)cc(Cl)c23)cc1`, the AC50 is 31.1 µM (active).

Regarding `CN(C)C(=S)SSC(=S)N(C)C`, the outcome was inactive.

Take `COC(=O)N(OC)c1ccccc1COc1ccn(-c2ccc(Cl)cc2)n1`: the result was inactive.

For the molecule `CCOC(=O)CC(SP(=S)(OC)OC)C(=O)OCC` (stereo not given), the result was inactive.

Regarding `C=CC1(C)OC(=O)N(c2cc(Cl)cc(Cl)c2)C1=O` (stereo not given), the outcome was inactive.

Turning to `CCOc1cc(Oc2ccc(C(F)(F)F)cc2Cl)ccc1[N+](=O)[O-]`, the AC50 was 22.1 µM (active).
